Compounds without any hit were thinned out: in the full panel of roughly 83,000, 20% have a hit.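 Single-dose data. Exposure time 48 hours. Values below 10 considered active.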 Active and inactive are the calls of the source.
Tested on: M14 melanoma
Experiment: NCI-60 one-dose screen, 48 h (100 = growth as untreated, 0 = no growth, -100 = all killed)
Details: 10 µM unless noted
Method: Growth inhibition of the M14 human tumor cell line is measured as a screen for anti-cancer activity. Cells are grown in 96 well plates and exposed to the test compound for 48 hours. Compounds are tested at a single concentration, which is 10^-5 M for most compounds. The reported endpoint is percent growth (GI% or GIPRCNT), where numbers from 0 - 100% represent growth inhibition, and numbers from -100% - 0 represent cell death. For example, a value of 40 represents 60% growth inhibition. A value of 0 means no net growth occurred over the course of the experiment. A value of -40 indicates 40% of cells at the beginning of the experiment died by the end of the experiment. A value of -100 means all cells are dead at the end of the experiment.
NCI-60 Human Tumor Cell Lines Screen was performed using the standard one-dose NCI protocol, which is described in more detail at https://dtp.cancer.gov/discovery_development/nci-60/default.htm.
Compounds with GIPRCNT values below 10 were considered active. Activity score was based on GIPRCNT using the following formula: […]
Score is 0 for GIPRCNT values of 100 or above, 50 for GIPRCNT values of 0, and 100 for GIPRCNT values of -100.

SMILES	growth
CCOC(=O)c1cc(C(=O)c2cc(OC)c(OC)c(OC)c2)n2ccccc12	-21.8% (active)
O=C(C1CCCCC1)[C@@H]1[C@]2(C(=O)NC3CCCCC32)[C@@H]2CCCN2[C@@]12C(=O)NC1CCC(Cl)CC12 (stereo not given in full)	-83.2% [100 µM] (active)
Cc1c(CC(=S)N2CCOCC2)nnn1-c1cccc(C(F)(F)F)c1	100% (inactive)
NC(=O)c1cnc(Nc2cccc(N)c2)nc1NCCCNC(=O)C1CCC1	55.4% (inactive)
Cc1ccc2nc(-c3ccc(C(=O)NNC(=S)Nc4ccccc4)cc3)[nH]c2c1	88.6% (inactive)
CNC1=C([N+](=O)[O-])C(c2ccc(OC)cc2)C(C#N)=C(c2cccs2)O1 (stereo not given)	103% (inactive)
COc1ccc(/C(C)=C(\c2ccc(Cl)cc2)c2ccc(OCCN3CCCCC3)cc2)cc1	4.01% (active)
FC(F)(F)c1ccc(Cn2cc(CSc3nc4ccccc4s3)nn2)cc1	100% (inactive)
CCCCCCCCCCCCCOC(=O)c1c(C)[nH]c(/C=C2\N=C(c3ccc[nH]3)C=C2OC)c1C	1.88% (active)
O=C(NC(Cc1nnc2n(Cc3ccccc3)c(=O)c3c4c(sc3n12)CCCC4)c1ccccc1)c1ccccc1 (stereo not given)	86.9% (inactive)
CN1CCN(CCOc2ccc(-c3cnc4c(-c5ccc(F)cc5)cnn4c3)cc2)CC1	-29.8% (active)
C/C(=N\O)c1ccc(NC(=O)CSc2nnc(-c3cc(-c4ccc(S(C)(=O)=O)cc4)nc4ccccc34)n2-c2ccccc2)cc1	93% (inactive)
Cc1cn(-c2cc(NC(=O)c3cncc(C#Cc4c(N)ncc5ccc(F)cc45)c3)cc(C(F)(F)F)c2)cn1	26.6% (inactive)
C=C(C)[C@@H]1CC[C@]2(C)[C@H](CC=C3[C@@H]4CC(C)(C)CC[C@]4(CO)CC[C@]32C)[C@@]1(C)CCCN	-65.5% (active)
CC(C)(C)n1cc(-c2ccnc(NCCCNS(=O)(=O)c3cccc4ccccc34)c2)c(-c2cccc(F)c2)n1	73.3% (inactive)
Cc1[nH]c(C2CC(c3ccc(C(F)(F)F)c(F)c3)=NN2c2ccccc2)c(C)c1C(=O)NCC(F)(F)F (stereo not given)	94.8% (inactive)
O=C(/C=C/C12c3ccccc3C(c3ccccc31)C1C(=O)NC(=O)C12)c1ccc(Br)cc1 (stereo not given)	62.6% (inactive)
O=C(/C=C(O)/C=C/c1cccc2[nH]ccc12)/C=C/c1cccc2[nH]ccc12	38.9% (inactive)
COc1ccc2c(c1)c(-c1nc(-c3c[nH]c4ncccc34)cs1)cn2CCO	59.3% (inactive)
CN(CCC(=O)c1ccccc1)CCC(=O)c1ccccc1	94.7% (inactive)

SMILES	growth
O=C1Nc2ccccc2C1(c1c[nH]c2ccccc12)c1c[nH]c2ccccc12	66% (inactive)
CCOC(=O)c1c(C)nc2c(c1N)CC(=O)N2Cc1ccc(OC)cc1	86.8% (inactive)
CCN1CCN(CC(=O)Nc2ccc(-c3cn4c(n3)sc3cc(Oc5ccnc(C(=O)NC)c5)ccc34)cc2)CC1	73.8% (inactive)
CC/C=C\C[C@H](O)C/C=C1/C(=O)C=C[C@@H]1C/C=C\CCCC(=O)O	57.8% (inactive)
O=C1c2ccccc2C(=O)c2c1c(C(=O)NCc1ccccc1)c1ccccn21	105% (inactive)
C[C@]1(O)CC(=O)[C@]2(O)C3=C(C=C[C@]2(O)C1)C(=O)c1c(O)cccc1C3=O	-24.8% (active)
CCN1CCN(CCNc2nccc(-c3c(-c4ccc(F)c(OC)c4)nc4sccn34)n2)S1(=O)=O	20.7% (inactive)
COc1ccc(CNc2c3ccccc3nc3ccccc23)c(OC)c1	43.8% (inactive)
CCN1C(=O)N(CC)C2C1NC(=S)N2/N=C/c1ccc(OC)cc1 (stereo not given)	29.9% (inactive)
CCOC(=O)C1=C(C)/C(=C\c2[nH]c(C)c(C(=O)OCC)c2C)N=C1C	95.9% (inactive)
Nc1nc(N)c(N=Nc2ccccc2)c(-c2ccccc2)n1	84.5% (inactive)
O=S(=O)(Oc1ccc(Br)cc1)c1ccc(Cl)cc1	94.3% (inactive)
CN1CCN(Cc2ccc(NC(=O)c3cncc(C#Cc4cnc(N)c5ncccc45)c3)cc2C(F)(F)F)CC1	-87% (active)
CCN1C(=O)N(CC)C2C1NC(=S)N2/N=C/c1ccc(C(F)(F)F)cc1 (stereo not given)	53.4% (inactive)
CCN(CC)CCCOc1ccc2ncnc(Nc3ccc(Oc4cccc(C(F)(F)F)c4)c(Cl)c3)c2c1	-72% (active)
O=C(NCc1cccc(CNC(=O)Nc2nc3ccccc3[nH]2)c1)Nc1nc2ccccc2[nH]1	-77.4% (active)
O=C(Nc1ncccc1OCc1ccccc1)NC1CCCCCC1	95.3% (inactive)
Cc1ccc(-c2csc(N(C(=O)N3CCN(c4cc5c(cc4F)c(=O)c(C(=O)O)cn5C4CC4)CC3)c3ccccc3)n2)cc1	21.1% (inactive)
CCOc1c(OC)cc2c(c1O)C(=O)N[C@@H]1[C@@H](O)[C@@H](O)[C@H](O)C[C@@H]21	105% (inactive)
CN(CCCNC(=O)CCOCCOCCOCCNC(=O)Cc1ccc2ccc3cccc4ccc1c2c34)CCCNc1cc(-c2ccc3ccccc3c2)nc2ccccc12	-89.7% (active)

Reference: PubChem BioAssay (NCI)
